Potency, outcome and activity change, negative = inhibition data for 40 compounds are collected here from PubChem BioAssay (NCATS).

Results filed as inconclusive are left out. Where a call stands in place of a potency, no number is given. Values without a mark were called inactive. Active and inactive are the calls of the source. Calls follow the shape of the dose curve; as a rule, active = well fitted inhibition curve with a large enough effect; inconclusive = small, poorly fitted or top-dose-only effect; inactive = no such curve, though single readings can be large or run the other way.
Potency is read from the fitted curve at half-maximal effect.

In this experiment the test system is Zika virus NS2B-NS3 protease (linked construct). Put plainly: Primary screen NINDS Rhodamine qHTS for Zika virus inhibitors (AID 1347160). Also: nearly all actives have a fitted effect of over 55% in size. As to conditions: purified NS2B-NS3 protease, Rhodamine110 substrate fluorescence; series mostly up to 57.1 µM. An excerpt: Avindra Nath, Ph.D., National Institute of Neurological Disorders and Stroke (NINDS), Bethesda, MD
Radhakrishnan Padmanabhan, Ph.D., Georgetown University (GU), Washington D.C.
Zika Virus causes congenital defects, including microcephaly and is associated with Guillain-Barre syndrome, eningoencephalitis and myelitis in infected adult. […] Using a target-based approach, we hope to establish a screening paradigm to uncover novel, cell-active NS2B-NS3 protease (Zika Virus) specific inhibitors from NCATS' collection of small molecules using qHTS.
Four assay panel was created to identify potential Zika Virus inhibitors. Namely, (1) GU unlinked NS2B-NS3 AMC tagged protease qHTS, (2) GU unlinked NS2B-NS3 Rhodamine tagged protease qHTS, (3) NINDS linked NS2B-NS3 AMC tagged protease qHTS, (4) NINDS linked NS2B-NS3 Rhodamine tagged protease qHTS. Active compounds were re-acquired and re-screened to confirm inhibition. Inhibitors were further screened against various confirmatory and counterscreens in dose response format.
Early Translation Branch (ETB)
National Center for Advancing Translational Sciences (NCATS), Rockville, MD
National Institute of Health (NIH), Bethesda, Maryland
For the linked assay, Nath lab (NINDS) provided the purified linked NS2B-NS3 protease which is consists of hydrophilic domain of NS2B linked to the NS3 protease domain by a flexible (-[…]-) linker. Control compound aprotinin is obtained from Thermo Scientific (#78432; Waltham, Massachusetts). Rhodamine110 substrate ([N-Cbz]-Nle-Lys-Arg-Arg-Rhod110-Arg-Arg-Lys-Nle-[N-Cbz]) was purchased from either Genscript or Bachem.
1536-well Protease (Rhodamine110 Substrate) Assay:
Briefly, 3 microL of enzyme (25 nM final concentration), in assay buffer (10 mM Tris-HCl pH 8.0 with 0.01% Tween 20) were dispensed into a 1,536-well solid-bottom black plate (Greiner Bio One, Monroe, NC). Twenty-three nL of compounds (final concentration range 7.28 nM to 114 microM) or control Aprotinin (final concentration range 3.47 nM to 114 microM) were transferred via Wako Pin-tool (Wako Automation, Richmond, VA). Samples were incubated (room temperature, protected from light) for 15 minutes followed by a 1 microL Rhodamine110 substrate addition (1.5 microM final concentration). Plates were then immediately read on a ViewLux High-throughput CCD imager (PerkinElmer, Waltham, MA) equipped with FITC fluorescence optics (480(20) nm excitation, 540(25) nm emission), then incubated (room temperature, protected from light) for 15 minutes (~15% conversion). The change in fluorescence intensity over the 15-minute reaction period was normalized against no-inhibitor and no-enzyme controls and the resulting percent inhibition data were fitted to a 4-parameter Hill equation. Aprotinin was used as intraplate control.
As for `CN1c2ccccc2C(=O)N2CCc3c([nH]c4ccccc34)C21` (stereo not given), the Potency entry is “inactive”.
Regarding `CNC(=O)c1cc(Oc2ccc(NC(=O)Nc3ccc(Cl)c(C(F)(F)F)c3)c(F)c2)ccn1`, the Potency result was “inactive”.
On the same count and under the same terms, then `Cc1c(C(=O)Nc2ccc(N3C[C@@H](C)O[C@@H](C)C3)nc2)cccc1-c1ccc(OC(F)(F)F)cc1`, with “inactive”.
`COc1ccc(-c2cc3nccn3c(Nc3ncccc3C(N)=O)n2)cc1OC`: the Potency entry is “inactive”.
On to `CN[C@@H](C)[C@H]1[C@H](O)C[C@@]2(C)[C@@H]3CC[C@H]4C(C)(C)[C@@H](NC)CC[C@@]45C[C@@]35CC[C@]12C`, for which the outcome is “inactive [at 10.7 µM]”.
With `Cc1cnc(CNC(=O)c2c(=O)c3ccc(N4CCCN(C)CC4)nc3n3c2sc2ccccc23)cn1`, the activity change, negative = inhibition was 6.93% [at 10.7 µM].
Take `CCn1c(-c2nonc2N)nc2cncc(CNC3CCNCC3)c21`: the Potency entry was “inactive”.
With `COC(=O)N1CCN(Cc2cccc(NC(=O)Nc3ccc(C)nc3)c2F)CC1`, the Potency result is “inactive”.
As to `COc1nccc(-c2c(-c3ccc(F)cc3)ncn2C2CCC(O)CC2)n1` (stereo not given), the Potency entry was “inactive”.
Take `Cc1csc(-c2nnc(Nc3ccc(Oc4ncccc4-c4ccnc(N)n4)cc3)c3ccccc23)c1`: the Potency result was “inactive”.
Take `C[C@@H](N)c1ccc(C(=O)Nc2ccnc3[nH]ccc23)cc1`: the Potency entry was “inactive”.
On the same count and under the same terms, the result for `C[C@@]1(C(=O)Nc2ccc(F)nc2)CCCN1c1nc(Nc2cc(C3CC3)[nH]n2)c2cccn2n1` reads “inactive”; that for `CN1CCc2c(n(Cc3ccc(C(=O)NO)cc3)c3ccccc23)C1`, “inactive”; that for `CC1(C)CC(=O)c2c(C(F)(F)F)nn(-c3ccc(C(N)=O)c(NC4CCC(O)CC4)c3)c2C1` (stereo not given), “inactive”.
Same read-out and setting: the result for `CNc1nc(Nc2ccc(C(=O)N3CCOCC3)cc2OC)ncc1Cl` reads “inactive”; that for `CCNC(=O)c1noc(-c2cc(C(C)C)c(O)cc2O)c1-c1ccc(CN2CCOCC2)cc1`, “inactive”; that for `CNC(=O)c1ccc2c(C(=Nc3cccc(CN(C)C)c3)c3ccccc3)c(O)[nH]c2c1`, “inactive”.
Turning to `O=C(Nc1ccc(OC(F)(F)F)cc1)c1sccc1NCc1ccnc2ccccc12`, the Potency result was “inactive”.
Turning to `Clc1ccc(C2(c3ccc(-c4cn[nH]c4)cc3)CCNCC2)cc1`, the Potency result was “inactive”.
As for `O[C@@H](COc1cccc2ncccc12)CN1CCN(C2c3ccccc3[C@@H]3[C@H](c4ccccc42)C3(F)F)CC1` (stereo not given in full), the Potency entry is “inactive”.
Turning to `C[C@@H](NC(=O)c1ncnc(N)c1Cl)c1ncc(C(=O)Nc2cc(C(F)(F)F)c(Cl)cn2)s1`, the Potency result was “inactive”.
With `O=C1NC(=O)C(c2cnc3ccccn23)=C1c1cn2c3c(cccc13)CN(C(=O)N1CCOCC1)CC2`, the Potency entry was “inactive”.
For `COc1nccc(-c2c(-c3ccc(F)cc3)ncn2C2CCNCC2)n1`, the Potency result is “inactive”.
Consider `Cc1ccc2c(c1)c1c(n2CCc2ccc(C)nc2)CCN(C)C1`, for which the Potency result was “inactive”.
On to `Cc1cnc(-c2cc(N3CCN(C(=O)CCS(C)(=O)=O)CC3)ncc2Cl)c(C)c1`, for which the Potency result was “inactive”.
As to `COc1cc2nccc(Oc3ccc(NC(=O)Nc4cc(C)on4)c(Cl)c3)c2cc1OC`, the Potency entry was “inactive”.
On to `Cc1cccc2c1CC[C@H](CN1CCC(c3c(Cl)cccc3Cl)CC1)C[C@@H]2O`, for which the Potency result was “inactive”.
Regarding `Cc1cc(C(C)Nc2ccccc2)c2nc(N3CCOCC3)cc(=O)n2c1` (stereo not given), the Potency result is “inactive”.
Same read-out and setting: the result for `Cc1nc(C(=O)NCC(=O)O)c(O)c2ccc(Oc3ccccc3)cc12` reads “inactive”; that for `CC1=C(C(=O)Nc2cc3cn[nH]c3cc2F)C(c2ccc(C(F)(F)F)cc2)CC(=O)N1` (stereo not given), “inactive”; that for `COc1ccc(CCC(=O)Nc2nc3ccc(Cl)cc3s2)cc1OC`, “inactive”.
For the compound `COc1cc(Nc2nc3ccccc3nc2NS(=O)(=O)c2ccc(NC(=O)c3ccc(C)c(OC)c3)cc2)cc(OC)c1`, the Potency was 3.16 µM (active).
For `CCN(CCO)CCCOc1ccc2c(Nc3cc(CC(=O)Nc4cccc(F)c4)[nH]n3)ncnc2c1`, the Potency result was “inactive”.
On the same count and under the same terms, the result for `CCN1CCN(c2ccc(Nc3cc(N(C)C(=O)Nc4c(Cl)c(OC)cc(OC)c4Cl)ncn3)cc2)CC1` reads “inactive”.
With `COc1ccc(Cn2ccc3ccc(C(=O)NO)cc32)cc1`, the Potency entry is “inactive”.
For the compound `Cn1cnc(-c2cc3nccc(Oc4ccc(NC(=S)NC(=O)Cc5ccccc5)cc4F)c3s2)c1`, the Potency entry is “inactive”.
`Cc1ccccc1C(C(=O)NC1CCCCC1)N(C(=O)CNc1ccc(C#N)cc1)c1cccc(F)c1` (stereo not given): the Potency entry was “inactive”.
For `Nc1[nH]nc2nnc(-c3c(-c4ccccc4)nn4ccccc34)cc12`, the Potency entry is “inactive”.
Consider `C[C@H](c1ccc(F)cc1CCCC(=O)O)N(c1cc(F)ccc1F)S(=O)(=O)c1ccc(Cl)cc1`, for which the Potency was 14.1 µM (active).
As for `COc1ccc(-c2nc3ccc(C4=NNC(=O)CC4C)cc3[nH]2)cc1` (stereo not given), the Potency result was “inactive”.
